Data: PubChem BioAssay (NCI)
Compounds without any hit were thinned out: in the full panel of roughly 79,000, 15% have a hit. The source made the active and inactive calls. No stated cut-off is given here; in the data, active means growth inhibition above about 70%; inactive means the rest.

Legend:
[1] = NCI Yeast Anticancer Drug Screen. Data for the rad52 strain (AID 147);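 further: 0% = growth of vehicle-treated control cultures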; conditions: S. cerevisiae rad52 mutant growth inhibition, stronger effect = higher value
Outline: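 The repair-mutant yeast strain was incubated with compounds, then growth was read and inhibition derived relative to vehicle.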

[2] = NCI Yeast Anticancer Drug Screen. Data for the wt1 strain (AID 149);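 further: 0% = growth of vehicle-treated wt1 cultures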; conditions: S. cerevisiae wt1 strain (SPY 50644) growth inhibition, stronger effect = higher value
Outline: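 Compounds are added to wt1 yeast cultures. Growth is then measured. Inhibition is expressed relative to vehicle-treated controls.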

[3] = NCI Yeast Anticancer Drug Screen. Data for the rad50EPP+ strain (AID 151);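 further: 0% = growth of vehicle-treated control cultures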; conditions: S. cerevisiae rad50 mutant strain, stronger effect = higher value
Outline: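 Vehicle-normalised growth inhibition; rad50EPP+ yeast strain, altered in DNA damage repair, compound-treated.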

[4] = NCI Yeast Anticancer Drug Screen. Data for the rad50 strain (AID 155);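 further: 0% = growth of vehicle-only cultures of the same strain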; conditions: S. cerevisiae rad50 strain growth inhibition, stronger effect = higher value
Outline: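 Inhibition values express reduced yeast growth in compound-treated cultures relative to vehicle-treated controls.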

[5] = NCI Yeast Anticancer Drug Screen. Data for the mec2-1 strain (AID 157); conditions: S. cerevisiae mec2-1 strain, stronger effect = higher value
Outline: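 Mutant yeast (mec2-1) grown with compound; growth inhibition relative to vehicle control reported.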

[6] = NCI Yeast Anticancer Drug Screen. Data for the rad14 strain (AID 159);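 further: 0% = growth of vehicle-treated control cultures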; conditions: S. cerevisiae rad14 strain growth inhibition, stronger effect = higher value
Outline: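 A mutant yeast strain defective in DNA damage repair is treated with compound; inhibition of its growth is scored against untreated, vehicle-exposed cultures.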

[7] = NCI Yeast Anticancer Drug Screen. Data for the CLN2oe strain (AID 163);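 further: 0% = growth of vehicle-only control cultures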; conditions: S. cerevisiae CLN2oe strain, stronger effect = higher value
Outline: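 Compounds are applied to yeast harbouring a defined cell-cycle control change; reduced growth compared with vehicle-treated controls gives the value.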

[8] = NCI Yeast Anticancer Drug Screen. Data for the cln2 rad14 strain (AID 165);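 further: 0% = growth equal to vehicle treated cultures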; conditions: S. cerevisiae cln2 rad14 strain, stronger effect = higher value
Outline: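 Readout is yeast growth inhibition versus vehicle-treated controls, using a strain with cln2 and rad14 alterations exposed to compound.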

[9] = NCI Yeast Anticancer Drug Screen. Data for the wt2 strain (AID 169);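 further: 0% = growth of vehicle-treated yeast cultures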; conditions: S. cerevisiae wt2 strain growth inhibition, stronger effect = higher value
Outline: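 Against vehicle-treated controls, the growth of yeast exposed to each compound was compared, and the inhibition was recorded.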

[10] = NCI Yeast Anticancer Drug Screen. Data for the mlh1 strain (AID 171);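 further: 0% = growth of vehicle-treated control cultures of the same strain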; conditions: S. cerevisiae mlh1 strain growth inhibition, stronger effect = higher value
Outline: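 Measured: yeast growth. Reference: vehicle-treated controls. Organism: strain with a defined alteration affecting DNA damage repair or cell cycle control, treated with compound.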

[11] = NCI Yeast Anticancer Drug Screen. Data for the mlh1 rad18 strain (AID 175); conditions: S. cerevisiae mlh1 rad18 strain growth inhibition, stronger effect = higher value
Outline: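 Genetically defined yeast (DNA repair-deficient) exposed to compounds; growth inhibition determined relative to vehicle.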

[12] = NCI Yeast Anticancer Drug Screen. Data for the rad18 strain (AID 177); conditions: S. cerevisiae rad18 mutant growth inhibition, stronger effect = higher value
Outline: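 Vehicle-treated cultures served as the baseline for scoring compound-induced growth inhibition in DNA-repair-mutant yeast.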

[13] = NCI Yeast Anticancer Drug Screen. Data for the mgt1 strain (AID 153); conditions: S. cerevisiae mgt1 mutant growth inhibition, stronger effect = higher value
Outline: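 Vehicle-normalized growth inhibition is determined in mgt1 yeast, a strain selected for a defined alteration in DNA repair or cell cycle control.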

[14] = NCI Yeast Anticancer Drug Screen. Data for the sgs1 mgt1 strain (AID 161);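 further: 0% = growth of cultures given vehicle only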; conditions: S. cerevisiae sgs1 mgt1 strain, stronger effect = higher value
Outline: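 Yeast cells carrying a defined DNA-repair defect were exposed to test compounds. Growth inhibition was measured relative to vehicle-treated controls.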

[15] = NCI Yeast Anticancer Drug Screen. Data for the bub3 strain (AID 167); conditions: S. cerevisiae bub3 mutant strain, stronger effect = higher value
Outline: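 Steps: expose the mutant yeast strain to compound; grow alongside vehicle-treated cultures; measure growth; express inhibition against the vehicle cultures.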

[16] = at 5.0 µM (retest, dose inferred, filed as 0.5)
[17] = at 50.0 µM (retest, dose inferred, filed as 5.0)

Measured: growth inhibition

c1ccc(CCN2CCc3ccccc3C2)cc1
active: [11]; [17] 71%
inactive: [1]; at 1.2 µM -1% | [1]; at 3.7 µM 0% | [1]; at 11.0 µM 10% | [1]; at 33.0 µM 12% | [1]; at 100.0 µM 19% | [2]; at 1.2 µM -1% | [2]; at 3.7 µM 4% | [2]; at 11.0 µM 4% | [2]; at 33.0 µM 6% | [2]; at 100.0 µM 4% | [3]; at 1.2 µM -3% | [3]; at 3.7 µM -3% | [3]; at 11.0 µM -1% | [3]; at 33.0 µM -4% | [3]; at 100.0 µM 0% | [4]; at 1.2 µM 1% | [4]; at 3.7 µM 2% | [4]; [16] -9% | [4]; at 11.0 µM 3% | [4]; at 33.0 µM 8% | [4]; [17] 49% | [4]; at 50.0 µM 43.9% | [4]; at 100.0 µM 10% | [5]; at 1.2 µM -3% | [5]; at 3.7 µM 1% | [5]; [16] -10% | [5]; at 11.0 µM 6% | [5]; at 33.0 µM 8% | [5]; [17] 1% | [5]; at 50.0 µM 12.8% | [5]; at 100.0 µM 8% | [6]; at 1.2 µM 2% | [6]; at 3.7 µM 10% | [6]; at 11.0 µM 24% | [6]; at 33.0 µM 33% | [6]; at 100.0 µM 29% | [7]; at 1.2 µM -3% | [7]; at 3.7 µM -9% | [7]; at 11.0 µM 12% | [7]; at 33.0 µM 28% | [7]; at 100.0 µM 41% | [8]; [16] -6% | [8]; [17] 21% | [8]; at 50.0 µM 33.7% | [9]; at 1.2 µM -1% | [9]; at 3.7 µM 1% | [9]; at 11.0 µM 4% | [9]; at 33.0 µM 8% | [9]; at 100.0 µM 8% | [10]; at 1.2 µM -2% | [10]; at 3.7 µM 1% | [10]; at 11.0 µM 4% | [10]; at 33.0 µM 11% | [10]; at 100.0 µM 11% | [11]; [16] 11% | [11]; at 50.0 µM 21.9% | [12]; at 1.2 µM 0% | [12]; at 3.7 µM 1% | [12]; at 11.0 µM 8% | [12]; at 33.0 µM 13% | [12]; at 100.0 µM 10%

Cc1csc(=S)n1OC(=O)NC1CCCCC1
active: [1]; at 11.0 µM 99% | [1]; at 33.0 µM 99% | [1]; at 100.0 µM 99% | [2]; at 3.7 µM 97% | [2]; at 11.0 µM 99% | [2]; at 33.0 µM 100% | [2]; at 100.0 µM 99% | [3]; at 3.7 µM 99% | [3]; at 11.0 µM 99% | [3]; at 33.0 µM 99% | [3]; at 100.0 µM 99% | [13]; at 3.7 µM 99% | [13]; at 11.0 µM 100% | [13]; at 33.0 µM 100% | [13]; at 100.0 µM 99% | [5]; at 3.7 µM 93% | [5]; at 11.0 µM 99% | [5]; at 33.0 µM 93% | [5]; [17] 99% | [5]; at 50.0 µM 94.2% | [5]; at 100.0 µM 95% | [14]; [17] 96% | [14]; at 50.0 µM 93.5% | [7]; at 3.7 µM 99% | [7]; at 11.0 µM 100% | [7]; at 33.0 µM 100% | [7]; at 100.0 µM 100% | [8]; [16] 83% | [8]; [17] 98% | [8]; at 50.0 µM 92.2% | [15]; at 3.7 µM 99% | [15]; [16] 99% | [15]; at 11.0 µM 99% | [15]; at 33.0 µM 100% | [15]; [17] 97% | [15]; at 50.0 µM 91.8% | [15]; at 100.0 µM 99% | [9]; at 3.7 µM 97% | [9]; at 11.0 µM 99% | [9]; at 33.0 µM 99% | [9]; at 100.0 µM 99% | [10]; at 3.7 µM 99% | [10]; at 11.0 µM 100% | [10]; at 33.0 µM 99% | [10]; at 100.0 µM 98% | [11]; [16] 97% | [11]; [17] 98% | [11]; at 50.0 µM 92.1% | [12]; at 3.7 µM 94% | [12]; at 11.0 µM 98% | [12]; at 33.0 µM 98% | [12]; at 100.0 µM 98%
inactive: [1]; at 1.2 µM -54% | [1]; at 3.7 µM 63% | [2]; at 1.2 µM -5% | [3]; at 1.2 µM -23% | [13]; at 1.2 µM 18% | [5]; at 1.2 µM -11% | [5]; [16] -3% | [14]; [16] 32% | [7]; at 1.2 µM -6% | [15]; at 1.2 µM 3% | [9]; at 1.2 µM -23% | [10]; at 1.2 µM 8% | [12]; at 1.2 µM -11%

C=C(Cl)COC(=O)Nc1cccc(Cl)c1
active: [1]; at 33.0 µM 80% | [1]; at 100.0 µM 97% | [2]; at 100.0 µM 90% | [3]; at 33.0 µM 75% | [3]; at 100.0 µM 84% | [13]; at 100.0 µM 96% | [5]; at 100.0 µM 91%
inactive: [1]; at 1.2 µM 3% | [1]; at 3.7 µM 8% | [1]; at 11.0 µM 30% | [2]; at 1.2 µM -1% | [2]; at 3.7 µM -1% | [2]; at 11.0 µM 1% | [2]; at 33.0 µM 13% | [3]; at 1.2 µM 7% | [3]; at 3.7 µM 25% | [3]; at 11.0 µM 52% | [13]; at 1.2 µM -14% | [13]; at 3.7 µM -6% | [13]; at 11.0 µM -11% | [13]; at 33.0 µM 16% | [5]; at 1.2 µM -19% | [5]; at 3.7 µM -10% | [5]; [16] -17% | [5]; at 11.0 µM -25% | [5]; at 33.0 µM 0% | [5]; [17] 19% | [5]; at 50.0 µM 3.15% | [6]; at 1.2 µM 1% | [6]; at 3.7 µM 2%
